Compound activity from PubChem.
Shown are actives, neighbours in structure and some others; about 5.6% of the full set was active somewhere.
PfGluPho inh = PfG6PD (Plasmodium falciparum) enzyme inhibition. actives 0.78% (n = 350,000). inhibition, % at 20 µM. PfGluPho enzyme, NADPH resazurin-diaphorase fluorescence;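 active = inhibition reaching at least a set limit at 20 µM in the primary screen, cut at about 59% in these data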;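 also: 0% = DMSO wells with substrate and 100% = DMSO wells lacking glucose-6-phosphate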
Cardio protect = protects H9c2 cardiomyocytes from peroxide injury | H2O2 injury protection, ATPLite, 2 h | protection from H2O2 cell death, % at 20 µM | actives 0.63% (n = 360,000);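 active = compounds giving at least 50% protection of heart cells from peroxide-induced death in the single-dose screen, raw or plate-pattern-corrected value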;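 also: 0% = DMSO wells with peroxide and 100% = DMSO wells without peroxide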
PHOSPHO1 inh = blocks human PHOSPHO1 phosphatase activity; Q8TCT1; recombinant PHOSPHO1, absorbance phosphatase assay; inhibition, % at 13.3 µM; actives 1.1% (n = 290,000); in the data active = inhibition above about 60%
Target sequence (Q8TCT1 whole entry, looked up): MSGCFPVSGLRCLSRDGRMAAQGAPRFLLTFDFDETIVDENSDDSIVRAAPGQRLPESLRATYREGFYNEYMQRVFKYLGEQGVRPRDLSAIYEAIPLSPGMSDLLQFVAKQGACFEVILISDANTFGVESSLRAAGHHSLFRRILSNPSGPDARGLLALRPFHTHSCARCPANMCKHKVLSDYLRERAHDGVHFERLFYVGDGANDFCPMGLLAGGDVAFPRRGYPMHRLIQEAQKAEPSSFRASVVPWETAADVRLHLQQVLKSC
M18AAP inhibitor = PfM18AAP enzyme inhibition. recombinant PfM18AAP, H-Glu-NHMec fluorogenic cleavage. inhibition, % at 7.35 µM. actives 1.2% (n = 290,000);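 active = inhibition above the campaign mean inhibition over all tested compounds plus 3 SD, cut at about 28% in these data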;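 also: 0% = plate median of test compound wells and 100% = 2 mM ZnCl2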
ALR inh = human ALR oxidase inhibition via reduced H2O2; P55789; purified ALR, DTT oxidation, H2O2 HRP-luminol luminescence; inhibition, % (no concentration beside the values); actives 3.8% (n = 290,000);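 active = mean replicate inhibition above about 79%, with every replicate also reaching it, limit read from the data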
Target sequence (P55789 whole entry, looked up): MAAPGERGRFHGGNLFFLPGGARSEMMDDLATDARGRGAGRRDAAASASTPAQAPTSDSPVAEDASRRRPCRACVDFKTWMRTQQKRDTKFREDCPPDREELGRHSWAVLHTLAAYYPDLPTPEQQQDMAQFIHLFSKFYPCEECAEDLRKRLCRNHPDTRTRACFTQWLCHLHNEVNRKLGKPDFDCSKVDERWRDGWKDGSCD
* marks the source's active call; other numbers are inactive results; . = no result shown.

SMILES | PfGluPho inh | Cardio protect | PHOSPHO1 inh | M18AAP inhibitor | ALR inh
Oc1ccc(/C=N/Nc2nc(-c3cccnc3)nc3ccccc23)c(O)c1 | 13 | -22 | 6 | 30* | 33
CCOC(=O)C1=CCC(c2ccccc2)N(S(=O)(=O)c2ccccc2C)C1 (stereo unspecified) | . | 1 | . | . | .
CCC(=O)N=c1sc2cc(F)cc(F)c2n1C | 1 | -9 | . | -15 | -1
O=C(Cc1c(C(=O)O)[nH]c2ccccc12)NCCN1CCN(c2cccc(Cl)c2)CC1 | -17 | 13 | 0 | -2 | 88*
CCc1ccc(NC(=O)C2CCN(S(=O)(=O)c3ccc4c(c3)CC(C)N4C(C)=O)CC2)cc1 (stereo unspecified) | 27 | -26 | -52 | -6 | .
Clc1ccc(-c2nc3cnccn3c2Nc2ccc3c(c2)OCO3)cc1 | 24 | 7 | 30 | 31* | 98*
O=C(Nc1ccc([N+](=O)[O-])cc1)c1ccccc1 | 6 | 0 | . | -11 | -10
CCN(C[C@H]1N[C@@](CC)(C(=O)OC)[C@H]2C(=O)N(Cc3ccccc3)C(=O)[C@@H]12)S(=O)(=O)c1ccc(F)cc1 | 12 | 59* | . | . | -1
Cc1ccc(-c2n[nH]c(=O)c3ccccc23)cc1S(N)(=O)=O | -12 | 57* | -3 | -8 | .
C/C(CCC1CC(C)OC1=O)=N/Nc1nc(-c2ccccc2)cs1 (stereo unspecified) | 33 | 3 | 34 | 15 | 98*
Cc1ccc(S(=O)(=O)CCC(=O)NCc2ccccc2)cc1 | 2 | 3 | 6 | 4 | -4
CCCCC1(CC)SCC(=O)NC1=O (stereo unspecified) | 8 | 8 | . | . | .
O=S(=O)(O)c1ccc(N=Nc2ccccc2)cc1 | -14 | 4 | -3 | 1 | -5
O=C(NCCc1c[nH]c2ccccc12)c1ccccc1 | 7 | 8 | 29 | 1 | .
COc1cc2ncnc(N[C@H](C)c3ccccc3)c2cc1OC | -14 | -13 | 2 | -7 | .
COc1ccccc1N1CCN(Cc2cc(=O)c(OCC(=O)NC3CCCC3)co2)CC1 | 10 | 7 | . | . | 2
CCOC(=O)C1CN(S(=O)(=O)c2ccc(Cl)cc2)c2cc(S(=O)(=O)CC)ccc2O1 (stereo unspecified) | 22 | 10 | 38 | -5 | -11
O=C(N1CCOCC1)N1CCc2ccccc21 | 10 | -2 | -3 | -3 | -9
CCC1C(=O)N=C(SCC(=O)Nc2cccc3ccccc23)NC1=O (stereo unspecified) | 8 | 1 | 0 | -2 | 99*
COc1cc(/C=N/NC(=O)CNc2n[nH]c(=O)[nH]c2=O)ccc1O | -2 | 5 | -2 | 2 | 98*
O=C/C(=C\Nc1ccccn1)c1nc2cc(Cl)ccc2o1 | 0 | 56* | -4 | 19 | -24
Cc1c(NC(C)c2cc(Cl)ccc2O)c(=O)n(-c2ccccc2)n1C (stereo unspecified) | -2 | -12 | 9 | 2 | 91*
CC1CCCN(c2ccc(N)cc2C(N)=O)C1 (stereo unspecified) | 4 | 3 | -3 | 8 | 98*
COc1ccc(S(=O)(=O)NCC(=O)N(CC2CCCO2)C(C(=O)NC2CCCC2)C(C)C)cc1 (stereo unspecified) | 1 | -6 | 14 | -5 | -5
COc1ccc(CN2CCC(n3nccc3NC(=O)C3CCCC3)CC2)cc1 | -10 | 4 | 61* | -3 | -7
SMILES | PfGluPho inh | Cardio protect | PHOSPHO1 inh | M18AAP inhibitor | ALR inh
CCN(CC)CCNS(=O)(=O)c1ccc(OC)c(Br)c1 | -13 | 2 | 93* | 2 | -8
CCn1c2ccccc2c2cc(NC(=O)CSc3nccc(=O)[nH]3)ccc21 | -8 | 15 | 48 | 12 | 98*
Fc1ccc(-n2c(-c3ccc4c(c3)OCO4)n[nH]c2=S)cc1Cl | 37 | 2 | 0 | 22 | 96*
CCCNC(=O)CSCc1nc(-c2ccc(SC)cc2)oc1C | 12 | 6 | 0 | 3 | 99*
COc1ccc(NC(=O)CSc2nc3[nH]c(=O)[nH]c(=O)c3s2)cc1OC | -49 | 3 | 27 | 1 | 99*
CCOc1ccc(CCN2C(=O)c3ccc(C(=O)O)cc3C2=O)cc1OCC | -1 | 8 | 29 | -8 | -1
CN(C)/C=C(\C#N)C(=O)Nc1ccc(O)cc1F | 13 | 1 | 23 | 3 | 99*
CC(=O)Nc1cccc(-c2cc(NC=O)c3ncc(-c4cccc(C(C)=O)c4)n3c2)c1 | . | 71* | . | . | .
CC(=O)NC(Cc1ccccc1F)C(=O)NC1CCN(C(=O)Nc2ccc(C)cc2)CC1 (stereo unspecified) | -1 | 0 | 31 | -1 | .
CCNC(=O)C1(C)CCCN(C(=O)c2cc(C)nn2C(C)(C)C)C1 (stereo unspecified) | . | 11 | . | . | .
CCS(=O)(=O)N1Cc2ccccc2CC1C(=O)N1CCN(c2ccccc2)CC1 (stereo unspecified) | -6 | 1 | 58 | -5 | 98*
CCN1C(=O)/C(=C/c2ccc(C)s2)NC1=S | 15 | -8 | 76* | 6 | 10
CC(C)(C)NC(=O)C1(N2C(=O)c3ccccc3C2=O)CCCC1 | -7 | 0 | . | . | .
CCOc1ccc(C(=O)COC(=O)Cc2n[nH]c(=O)c3ccccc23)cc1 | 1 | 44 | . | . | -3
COc1ccc(C(CNC(=O)c2ccc(NS(=O)(=O)c3cccc([N+](=O)[O-])c3)cc2)N2CCOCC2)cc1 (stereo unspecified) | 1 | 9 | 24 | 2 | -7
CCCCn1c(NCc2ccccc2O)nc2ccccc21 | 10 | -10 | 2 | 1 | 98*
COc1ccc(CNC(=O)CN2CCN(c3ccc(F)cc3)CC2)cc1 | -9 | 0 | 6 | 3 | 20
Cc1ccc(S(=O)(=O)n2cnc(C)c2)cc1 | 3 | -2 | 34 | -2 | -5
CCCNC(=O)CSC1=N/C(=C/c2ccc(F)cc2)C(=O)N1CC | 10 | 8 | -12 | -7 | 97*
COc1ccc(NC(=O)CSCC(=O)Nc2ccccc2N2CCCC2)cc1 | 2 | -6 | . | . | 99*
O=C(NCCN1CCN(c2ccccc2)CC1)C1(S(=O)(=O)c2ccc(Cl)cc2)CC1 | 5 | -5 | -18 | -1 | 99*
c1ccc(C(c2ccccc2)c2ccn[nH]2)cc1 | 15 | -4 | 15 | 7 | -1
N#CC(C#N)=C1CCc2ccccc2N1 | -9 | 5 | 1 | 0 | .
Cc1ccc(N=Nc2c(C)[nH]n(C(N)=S)c2=O)cc1C | -9 | 2 | 10 | -3 | -12
COc1ccc(-c2nc(CS(=O)CC(=O)NCCc3ccc(C)cc3)c(C)o2)cc1OC (stereo unspecified) | 6 | 6 | 21 | -11 | 99*
Oc1c(C(c2cccs2)N2CCN(c3ccccc3)CC2)ccc2cccnc12 (stereo unspecified) | . | . | 69* | 1 | -5
O=C(C1CC1)N1CCc2cc(S(=O)(=O)NCc3ccccc3)ccc21 | -5 | -6 | 17 | -7 | -8
Fc1ccc2c(c1)C1OCCCC1C(c1ccccc1)N2 (stereo unspecified) | -9 | 1 | 8 | 9 | 88*
COc1ccccc1CNC(=O)c1ccc2nc(C)c(N(C)Cc3ccc(NC(C)=O)cc3)n2c1 | . | 8 | . | . | .
